# From PubChem
# KDM5B inhibitor: Primary screen for KDM5B Histone Demethylases FDH-coupled qHTS; Lysine-specific demethylase 5B (Homo sapiens), Q9UGL1; KDM5B demethylase, FDH-coupled NADH fluorescence (FDH is formaldehyde dehydrogenase); Potency, µM (series often up to 57.7 µM), most hits filed as inhibitors; 220,000 tested, 2.6% active; active = well fitted inhibition curve with a large enough effect; note: 0% is about no effect; nearly all actives have a fitted effect of over 70% in size
#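 Inhibition is measured as reduced NADH fluorescence generation from FDH coupling to formaldehyde release. Truncated KDM5BΔAP at 200 nM final acts on H3K4me3 peptide (12.5 µM in substrate mix) in pH 7.5 HEPES buffer with Tween-20, 30 min, room temperature.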
# * hit, by the source's call; i = inactive. This excerpt belongs to a sample that is enriched for hits. Potency is the fitted concentration of half-maximal effect.
SMILES,KDM5B inhibitor
CCOc1ccccc1NC(=O)N1CCC([C@@H]2[C@H](OC)C(=O)N2C(C)C)CC1,i
O=C(NCC(F)(F)F)C1CCN(C(=O)/C=C/c2ccccc2)CC1,i
Cc1nc(-c2ccc(Cl)cc2)sc1C(=O)N1CCCC(C(=O)O)C1 (stereo not given),i
Cc1ncc(C(=O)N2CCC3(CC(=O)NC3=O)C2)c(-c2ccccc2)n1 (stereo not given),i
CCOC(=O)C1=C(C)N(C)C(=O)N(C)C1c1c(F)cccc1Cl (stereo not given),i
COc1cc(/C=C/c2nc(-c3ccccc3)nc(-c3ccccc3O)n2)cc(OC)c1OC,i
O=[S+]1([O-])NC2(CCCN(Cc3c(F)cccc3F)C2)COc2ccccc21 (stereo not given),i
COc1ccc(C(=O)N2CCC3(CC2)CC(c2cccc(C(F)(F)F)c2)=NO3)cc1,i
O=C(c1ccc(-n2cncn2)cc1)N1CCCC1c1nc2ccccc2[nH]1 (stereo not given),i
Cc1cc2c(cc1S(=O)(=O)N1CCC(C(=O)N3CCCCC3)CC1)OC(C)C(=O)N2 (stereo not given),i
CCNC(=O)N1CCCC(Cc2nc(C3CCOCC3)no2)C1 (stereo not given),i
CC1CCc2nc3ccccc3c(C(=O)Nc3ccc(F)c(F)c3)c2C1 (stereo not given),i
Cc1cc(C)cc(-c2cccc(CN)c2)c1,i
Cc1ccc(C(=O)/C=C\N(C)C)cc1C,i
CC1CCc2nn(CC(=O)Nc3ccc(Cl)cc3)c(=O)cc2C1 (stereo not given),i
Cc1ccc(Cl)cc1NC(=O)CN1CCCN(c2ccc(C(F)(F)F)cn2)CC1,i
O=C(CN1CCN(C(=O)CCc2ncc(-c3ccc(F)cc3)o2)CC1)Nc1ccccc1Cl,i
O=C(Nc1ccc2nnc(-c3ccc(C(=O)N4CCCCC4)cc3)n2c1)C1CCC1,20µM*
COc1cccc2cc(C(=O)N3CCN(c4ccc(C)cc4)CC3)c(=O)oc12,i
CCc1nc2c(=O)n(CC(=O)N(CC)Cc3ccccc3)nc(C)c2s1,i
COc1cccc(NC(=O)Nc2c(N3CCCC3)c3ccccc3oc2=O)c1,i
COc1ccc(C(=O)NCc2nnc3ccc(-c4ccc(C)c(C)c4)nn23)cc1OC,i
CC(=O)N1CCN(Cc2nnc3cc(-c4nc(-c5ccccc5)no4)ccn23)CC1,6.3µM*
Cn1c(=O)c2c(nc(NCCc3ccccc3)n2CC(O)CO)n(C)c1=O (stereo not given),i
Cc1ccc2oc(-c3ccc(NC(=O)c4cccc(F)c4)cc3)nc2c1,i
SMILES,KDM5B inhibitor
COc1cc2cc(CN3CCC[C@H]3CO)c(-c3cccc(Cl)c3)nc2cc1OC,25µM*
CCCn1c(-c2ccc(OCC#N)c(OC)c2)nc2c1c(=O)[nH]c(=O)n2Cc1ccccc1,i
O=C(NCC1CC1)c1noc(-c2ccc[nH]c2=O)n1,i
COCCOc1ccnc(-c2noc([C@@H]3CCCN3Cc3cccnc3)n2)c1,i
O=C(c1ccco1)N1CCCC(c2nn[nH]n2)C1 (stereo not given),22µM*
COc1cc(C(=O)N2CCC(N3CCCCC3)CC2)cc(OC)c1C,i
COc1ccc(Cc2nnc(SCC(=O)c3ccc(Cl)cc3)n2CC(C)C)cc1,i
CCOc1cc(C2C3=C(CC(C)(C)CC3=O)OC3=C2C(=O)CC(C)(C)C3)ccc1OC(=O)CC,i
Nc1ccccc1OC1CCCCC1,i
CC(C)NC(=O)c1cc(Cl)ccc1I,i
COc1ccc2[nH]c3c(c2c1)CCN(C)C31CCN(C(=O)c2nccc3ccccc23)CC1,i
Clc1ccc(-c2csc3ncnc(Sc4nnc(C5CC5)o4)c23)cc1,i
CC(C)N(C)C(=O)c1cc(-c2cnc(C(C)(C)C)nc2)nc2cc(F)ccc12,i
CN(c1ccccc1)c1ccc2ncn(C3CC3)c(=O)c2n1,i
CCOc1cc(C(=O)Oc2ccc(C#N)cc2OC)cc(OCC)c1OCC,i
O=C(Cn1nc(-c2cccs2)c2ccccc2c1=O)NCCc1ccccc1,i
COc1cc(C(=O)NCCc2ccccc2)ccc1OCC(=O)N1CCOCC1,i
CCCCCC(=O)N/N=C/c1cccnc1,i
O=C(N[C@H](c1cccs1)C1CC(O)C1)c1cnn2cc(CCO)cnc12 (stereo not given in full),14µM*
O=C1CC2(CCN([S+](=O)([O-])c3cccc(C(F)(F)F)c3)CC2)Oc2ccccc2N1c1ccccc1,i
COc1ccc(C2=Nn3c(nnc3-c3cccc(F)c3)SC2)cc1,i
CCc1c(C)cc(C(=O)N[C@H]2CCOC[C@H]2C2CCOCC2)c(=O)n1C,25µM*
Cc1cc(NC(=O)N(Cc2ccco2)C2CC2)n(C)n1,i
COCCNC(=O)c1cnc2c(c1)N(Cc1ccccc1C(F)(F)F)CCC2,35µM*
C[C@@H]1C(=O)O[C@H]2[C@H]1CC[C@@]1(C)Cc3sc(Nc4ccc(C(=O)O)cc4)nc3[C@@H](C)[C@H]21,35µM*
SMILES,KDM5B inhibitor
CCO[C@H]1CN(C(=O)CN(c2cccc(C)c2)S(C)(=O)=O)C[C@@H]1O,i
CCOc1ccc(CNC(=O)C2CCN(c3nc4ccccc4o3)CC2)cc1,i
FC(F)(F)CN1CCNCC1,i
Nc1ncnc(Nc2ccc(Cl)c(Cl)c2)c1[N+](=O)[O-],i
S=C(Nc1ccccc1Cl)N(Cc1ccccc1)c1ccccc1,i
CCc1ccc(C2C=C(c3ccccc3)Nc3nnnn32)cc1 (stereo not given),i
CN1CC2(CCN(Cc3cccn3C)CC2)CC1C(=O)N1CCOCC1 (stereo not given),16µM*
Cc1noc(-c2cccs2)c1C(=O)NC(C)c1cccc2ccccc12 (stereo not given),32µM*
CN1C[C@@H](NC(=O)Nc2ccccc2)C[C@H]1c1nc(-c2ccccc2)no1,35µM*
CCCCCCNC(=O)Cc1csc2nc(C)c(-c3cc(C)n(-c4ccccc4OC)n3)c(=O)n12,28µM*
Cc1nn(-c2ccc(C(=O)NC3CCCC3)cc2)c(NC(=O)C2CC2)c1-c1ccccc1,i
CCOCc1nc(C2CCCN2C(=O)Nc2ccsc2C(=O)OC)no1 (stereo not given),i
O=C(CCNS(=O)(=O)c1ccc2c(c1)CCN2C(=O)C1CC1)Nc1cccc(C(F)(F)F)c1,i
CCn1cc2nc(SCC(=O)N3CCCC3)n(Cc3ccccc3)c(=O)c2n1,i
O=C(O)C1(c2ccccc2)CCN(S(=O)(=O)c2ccccc2)CC1,i
CC(C1CC1)N(Cc1ccccc1)C(=O)CSc1cc(C(N)=O)c2ccccc2n1 (stereo not given),i
CSc1cccc(Nc2nc(N)c(C(=O)c3ccccc3Cl)s2)c1,i
CC(=O)Nc1cccc(-c2ncc3c(n2)OCCN(c2ccccc2)C3=O)c1,i
COc1ccc(C(=O)NCCn2ccn3nc(-c4cc(C)ccc4C)cc3c2=O)cc1OC,i
COc1ncccc1CNC(=O)Cc1ccccc1Cl,i
O=C(c1ccc2c(c1)OCO2)N(Cc1ccccc1)Cc1ccccc1,i
c1ccc(CCc2nc3nccc(-c4ccco4)n3n2)cc1,25µM*
O=C1N[C@@H]2CCN(S(=O)(=O)Cc3ccccc3)[C@@H]2C(=O)N1c1ccc(F)cc1,i
CC(=O)C1=CC[C@H]2[C@@H]3CC=C4C[C@@H](O)CC[C@]4(C)[C@H]3CC[C@]12C,i
CN1CCC([C@@H]2CN(C(=O)c3ccc4cc[nH]c4c3)C[C@H]2C(N)=O)CC1,20µM*
COc1ccccc1CNC(=O)CCc1ncc(-c2ccccc2F)o1,i
Cc1ccc(C(=O)N2CCC(N3CCCCCC3=O)CC2)cc1,35µM*
